{
  "source": "PubChem BioAssay",
  "note": "Activity calls are given as the source filed them.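 How the source made its calls: active means GFP response above 150% of the DMSO level; inconclusive means fewer than 70 events counted for a yeast strain; inactive means the rest.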",
  "data": [
    {"experiment": "AGP1-GFP expression modulators, hit retest, confirmation, cell-based, flow cytometry, S. cerevisiae, cherry picks (AID 2273);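 further: median GFP channel fluorescence over the whole cell population gate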", "conditions": "S. cerevisiae AGP1-GFP strain, 3 h, at 10 µM", "values": [
      {"smiles": "CCOC(=O)c1ccc(NC(=O)CCc2nc(-c3ccc(C)cc3)no2)cc1", "GFP response, % of DMSO": "100% (inactive)"},
      {"smiles": "Cc1cccc(N2C(=O)C(Cl)=C(Nc3c(C)n(C)n(-c4ccccc4)c3=O)C2=O)c1C", "GFP response, % of DMSO": "103% (inactive)"},
      {"smiles": "Cc1noc2ncnc(Sc3ccc(Cl)cc3)c12", "GFP response, % of DMSO": "94.7% (inactive)"},
      {"smiles": "CCN(CC)c1ccc(/C=C/c2cccc[n+]2C)c(OC)c1", "GFP response, % of DMSO": "104% (inactive)"},
      {"smiles": "CC1=NOC(=O)/C1=C\\c1ccc(-c2cc(Cl)ccc2Cl)o1", "GFP response, % of DMSO": "100% (inactive)"},
      {"smiles": "CCCN(c1ccccc1F)S(=O)(=O)c1cc(-c2cc(C)no2)ccc1OC", "GFP response, % of DMSO": "95.6% (inactive)"},
      {"smiles": "COc1ccccc1-c1noc(CCC(=O)Nc2cccc(C)c2)n1", "GFP response, % of DMSO": "90.8% (inactive)"},
      {"smiles": "O=C(c1ccc([N+](=O)[O-])o1)N1CCN(c2nc3ccc(F)cc3s2)CC1", "GFP response, % of DMSO": "87.7% (inactive)"},
      {"smiles": "COc1ccc(Br)cc1/C=C/C(=O)c1ccc(NC(C)=O)cc1", "GFP response, % of DMSO": "98.6% (inactive)"},
      {"smiles": "CCOc1ccc(/C=C/C(=O)c2c(O)cc(C)oc2=O)cc1", "GFP response, % of DMSO": "107% (inactive)"},
      {"smiles": "CN1CCN(C(c2ccc(C(F)(F)F)cc2)c2ccc3cccnc3c2O)CC1", "note": "(stereo not given)", "GFP response, % of DMSO": "87.4% (inactive)"},
      {"smiles": "O=C(NNC(=S)NC(=O)C12CC3CC(CC(C3)C1)C2)c1ccncc1", "GFP response, % of DMSO": "97.3% (inactive)"},
      {"smiles": "Cc1ccccc1NC(=O)c1ccccc1", "GFP response, % of DMSO": "96.4% (inactive)"},
      {"smiles": "Cc1cc(C(=O)Nc2nc(-c3ccccn3)cs2)ccc1[N+](=O)[O-]", "GFP response, % of DMSO": "84.3% (inactive)"},
      {"smiles": "N/C(=N\\OC(=O)c1cccc(Br)c1)c1ccccc1", "GFP response, % of DMSO": "64.6% (inactive)"},
      {"smiles": "O=C(Nc1nccs1)C(c1ccccc1)N1CCCCC1", "note": "(stereo not given)", "GFP response, % of DMSO": "101% (inactive)"},
      {"smiles": "C=CCNC(=S)N/N=C(\\C)c1cccc(OC)c1", "GFP response, % of DMSO": "95.2% (inactive)"},
      {"smiles": "O=[N+]([O-])c1cc(CN2CCN(c3cccc(C(F)(F)F)c3)CC2)c2cccnc2c1O", "GFP response, % of DMSO": "116% (inactive)"},
      {"smiles": "COc1ccccc1/C=C/C=N/NC(=O)c1cccs1", "GFP response, % of DMSO": "100% (inactive)"},
      {"smiles": "O=C(Oc1ccnc2cc(Cl)ccc12)N1CCCCCC1", "GFP response, % of DMSO": "185% (active)"},
      {"smiles": "O=C(c1ccc([N+](=O)[O-])o1)N1CCN(c2nc3c(F)cc(F)cc3s2)CC1", "GFP response, % of DMSO": "102% (inactive)"},
      {"smiles": "Cc1nn(Cc2ccccc2Cl)c(C)c1C(=O)NCc1ccco1", "GFP response, % of DMSO": "99.3% (inactive)"},
      {"smiles": "N#C/C(=C\\c1ccccn1)c1nc2ccccc2s1", "GFP response, % of DMSO": "205% (active)"},
      {"smiles": "Cc1ccc(NC(=O)c2ccc([N+](=O)[O-])o2)cc1C", "GFP response, % of DMSO": "99.8% (inactive)"},
      {"smiles": "O=C(N/N=C/c1ccc(-c2ccc(Br)cc2)o1)c1ccc2c(c1)OCO2", "GFP response, % of DMSO": "98.8% (inactive)"},
      {"smiles": "Cc1n[nH]c(C)c1N1C(=O)c2cccc3cc(Br)cc(c23)C1=O", "GFP response, % of DMSO": "105% (inactive)"},
      {"smiles": "CC(C)(C)NC(=O)c1ccccc1-c1nc(-c2ccccc2Cl)no1", "GFP response, % of DMSO": "97.3% (inactive)"},
      {"smiles": "CCn1c(=O)c(C(=O)NCCc2ccccc2)c(O)c2ccccc21", "GFP response, % of DMSO": "108% (inactive)"},
      {"smiles": "O=C(O)Cn1cc(/C=C/[N+](=O)[O-])c2ccccc21", "GFP response, % of DMSO": "93.9% (inactive)"},
      {"smiles": "O=[N+]([O-])c1cc(C(F)(F)F)ccc1Sc1ccc2ccccc2n1", "GFP response, % of DMSO": "97.5% (inactive)"},
      {"smiles": "Cc1ccc(NC(=S)c2nc3ccccc3[nH]2)cc1", "GFP response, % of DMSO": "88.3% (inactive)"},
      {"smiles": "CCOc1ccc(C(C)=O)cc1N1C(=O)C2C3C=CC(O3)C2C1=O", "note": "(stereo not given)", "GFP response, % of DMSO": "97.9% (inactive)"},
      {"smiles": "O=C(CSc1nnc(-c2ccccn2)n1Cc1ccccc1)N1CCOCC1", "GFP response, % of DMSO": "101% (inactive)"},
      {"smiles": "Cc1cc(N2CCOCC2)n2nc(C)c(-c3ccccc3)c2n1", "GFP response, % of DMSO": "101% (inactive)"},
      {"smiles": "CCN(CC)CCN(C(=O)c1ccc2c(c1)CCCC2)c1nc2cc(OC)c(OC)cc2s1", "GFP response, % of DMSO": "101% (inactive)"},
      {"smiles": "COc1ccc(-c2ccc(CCC(=O)O)o2)cc1", "GFP response, % of DMSO": "86.3% (inactive)"},
      {"smiles": "COc1ccc(N2C(=O)C(Cl)=C(Nc3c(C)n(C)n(-c4ccccc4)c3=O)C2=O)cc1", "GFP response, % of DMSO": "89% (inactive)"},
      {"smiles": "Cn1ncc(N2CCN(S(=O)(=O)c3ccc(Br)cc3)CC2)c(Cl)c1=O", "GFP response, % of DMSO": "99.3% (inactive)"},
      {"smiles": "O=C(CCc1ccccc1)NNC(=S)NC(=O)c1ccccc1", "GFP response, % of DMSO": "100% (inactive)"},
      {"smiles": "Cc1ccc(C(=O)OCC(=O)Nc2ccccc2Sc2ccccc2)cc1C", "GFP response, % of DMSO": "99.3% (inactive)"}
    ]},
    {"experiment": "modulators of CIT2-GFP expression in yeast, confirmation, S. cerevisiae, GFP fusion, cherry picks, mother/daughter gates (AID 2274)", "conditions": "S. cerevisiae CIT2-GFP strain, flow cytometry, 3 h; at 10 µM; stronger effect = higher value", "values": [
      {"smiles": "CCOC(=O)c1ccc(NC(=O)CCc2nc(-c3ccc(C)cc3)no2)cc1", "GFP response, % of DMSO": "91.5% (inactive)"},
      {"smiles": "Cc1cccc(N2C(=O)C(Cl)=C(Nc3c(C)n(C)n(-c4ccccc4)c3=O)C2=O)c1C", "GFP response, % of DMSO": "99.3% (inactive)"},
      {"smiles": "Cc1noc2ncnc(Sc3ccc(Cl)cc3)c12", "GFP response, % of DMSO": "104% (inactive)"},
      {"smiles": "CCN(CC)c1ccc(/C=C/c2cccc[n+]2C)c(OC)c1", "GFP response, % of DMSO": "112% (inactive)"},
      {"smiles": "CC1=NOC(=O)/C1=C\\c1ccc(-c2cc(Cl)ccc2Cl)o1", "GFP response, % of DMSO": "114% (inactive)"},
      {"smiles": "CCCN(c1ccccc1F)S(=O)(=O)c1cc(-c2cc(C)no2)ccc1OC", "GFP response, % of DMSO": "95.5% (inactive)"},
      {"smiles": "COc1ccccc1-c1noc(CCC(=O)Nc2cccc(C)c2)n1", "GFP response, % of DMSO": "95% (inactive)"},
      {"smiles": "O=C(c1ccc([N+](=O)[O-])o1)N1CCN(c2nc3ccc(F)cc3s2)CC1", "GFP response, % of DMSO": "101% (inactive)"},
      {"smiles": "COc1ccc(Br)cc1/C=C/C(=O)c1ccc(NC(C)=O)cc1", "GFP response, % of DMSO": "98.6% (inactive)"},
      {"smiles": "CCOc1ccc(/C=C/C(=O)c2c(O)cc(C)oc2=O)cc1", "GFP response, % of DMSO": "93.1% (inactive)"},
      {"smiles": "CN1CCN(C(c2ccc(C(F)(F)F)cc2)c2ccc3cccnc3c2O)CC1", "note": "(stereo not given)", "GFP response, % of DMSO": "97.3% (inactive)"},
      {"smiles": "O=C(NNC(=S)NC(=O)C12CC3CC(CC(C3)C1)C2)c1ccncc1", "GFP response, % of DMSO": "115% (inactive)"},
      {"smiles": "Cc1ccccc1NC(=O)c1ccccc1", "GFP response, % of DMSO": "98.3% (inactive)"},
      {"smiles": "Cc1cc(C(=O)Nc2nc(-c3ccccn3)cs2)ccc1[N+](=O)[O-]", "GFP response, % of DMSO": "105% (inactive)"},
      {"smiles": "N/C(=N\\OC(=O)c1cccc(Br)c1)c1ccccc1", "GFP response, % of DMSO": "140% (inactive)"},
      {"smiles": "O=C(Nc1nccs1)C(c1ccccc1)N1CCCCC1", "note": "(stereo not given)", "GFP response, % of DMSO": "94.4% (inactive)"},
      {"smiles": "C=CCNC(=S)N/N=C(\\C)c1cccc(OC)c1", "GFP response, % of DMSO": "96.4% (inactive)"},
      {"smiles": "O=[N+]([O-])c1cc(CN2CCN(c3cccc(C(F)(F)F)c3)CC2)c2cccnc2c1O", "GFP response, % of DMSO": "138% (inactive)"},
      {"smiles": "COc1ccccc1/C=C/C=N/NC(=O)c1cccs1", "GFP response, % of DMSO": "99.1% (inactive)"},
      {"smiles": "O=C(Oc1ccnc2cc(Cl)ccc12)N1CCCCCC1", "GFP response, % of DMSO": "92.6% (inactive)"},
      {"smiles": "O=C(c1ccc([N+](=O)[O-])o1)N1CCN(c2nc3c(F)cc(F)cc3s2)CC1", "GFP response, % of DMSO": "142% (inactive)"},
      {"smiles": "Cc1nn(Cc2ccccc2Cl)c(C)c1C(=O)NCc1ccco1", "GFP response, % of DMSO": "98.6% (inactive)"},
      {"smiles": "N#C/C(=C\\c1ccccn1)c1nc2ccccc2s1", "GFP response, % of DMSO": "506% (active)"},
      {"smiles": "Cc1ccc(NC(=O)c2ccc([N+](=O)[O-])o2)cc1C", "GFP response, % of DMSO": "100% (inactive)"},
      {"smiles": "O=C(N/N=C/c1ccc(-c2ccc(Br)cc2)o1)c1ccc2c(c1)OCO2", "GFP response, % of DMSO": "102% (inactive)"},
      {"smiles": "Cc1n[nH]c(C)c1N1C(=O)c2cccc3cc(Br)cc(c23)C1=O", "GFP response, % of DMSO": "102% (inactive)"},
      {"smiles": "CC(C)(C)NC(=O)c1ccccc1-c1nc(-c2ccccc2Cl)no1", "GFP response, % of DMSO": "93% (inactive)"},
      {"smiles": "CCn1c(=O)c(C(=O)NCCc2ccccc2)c(O)c2ccccc21", "GFP response, % of DMSO": "98.6% (inactive)"},
      {"smiles": "O=C(O)Cn1cc(/C=C/[N+](=O)[O-])c2ccccc21", "GFP response, % of DMSO": "99.7% (inactive)"},
      {"smiles": "O=[N+]([O-])c1cc(C(F)(F)F)ccc1Sc1ccc2ccccc2n1", "GFP response, % of DMSO": "95% (inactive)"},
      {"smiles": "Cc1ccc(NC(=S)c2nc3ccccc3[nH]2)cc1", "GFP response, % of DMSO": "102% (inactive)"},
      {"smiles": "CCOc1ccc(C(C)=O)cc1N1C(=O)C2C3C=CC(O3)C2C1=O", "note": "(stereo not given)", "GFP response, % of DMSO": "110% (inactive)"},
      {"smiles": "O=C(CSc1nnc(-c2ccccn2)n1Cc1ccccc1)N1CCOCC1", "GFP response, % of DMSO": "104% (inactive)"},
      {"smiles": "Cc1cc(N2CCOCC2)n2nc(C)c(-c3ccccc3)c2n1", "GFP response, % of DMSO": "98.8% (inactive)"},
      {"smiles": "CCN(CC)CCN(C(=O)c1ccc2c(c1)CCCC2)c1nc2cc(OC)c(OC)cc2s1", "GFP response, % of DMSO": "99.3% (inactive)"},
      {"smiles": "COc1ccc(-c2ccc(CCC(=O)O)o2)cc1", "GFP response, % of DMSO": "101% (inactive)"},
      {"smiles": "COc1ccc(N2C(=O)C(Cl)=C(Nc3c(C)n(C)n(-c4ccccc4)c3=O)C2=O)cc1", "GFP response, % of DMSO": "92.1% (inactive)"},
      {"smiles": "Cn1ncc(N2CCN(S(=O)(=O)c3ccc(Br)cc3)CC2)c(Cl)c1=O", "GFP response, % of DMSO": "98.3% (inactive)"},
      {"smiles": "O=C(CCc1ccccc1)NNC(=S)NC(=O)c1ccccc1", "GFP response, % of DMSO": "106% (inactive)"},
      {"smiles": "Cc1ccc(C(=O)OCC(=O)Nc2ccccc2Sc2ccccc2)cc1C", "GFP response, % of DMSO": "103% (inactive)"}
    ]}
  ]
}
